Source: PubChem BioAssay (NCATS)
Inconclusive results are not listed. Unmarked numbers belong to inactive results. The source made the active and inactive calls. Calls come from the whole dose curve; as a rule, active = well fitted curve in the direction sought with a large enough effect; inconclusive = small, poorly fitted or top-dose-only effect, or another doubt; inactive = no such curve, though single readings can be large; an effect the other way counts as inactive or inconclusive.

experiment: qHTS of pediatric cancer cell lines to identify multiple opportunities for drug repurposing: Primary screen for OHS-50 cells (AID 1347103); details: OHS-50 osteosarcoma viability, CellTiter-Glo luminescence, 48 h; series mostly up to 57.3 µM; activity change, negative = cytotoxic: at the top concentration; note: nearly all actives have a fitted effect of over 40% in size;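 for activity change, negative = cytotoxic: plate controls were DMSO neutral control for no effect and bortezomib positive control for full effect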
How it was run: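 Cells (500-1,000/well) rested 5 h, then received compounds for 48 h; metabolically active cells were measured by CellTiter-Glo luminescence. Final concentrations spanned up to 46 µM (MIPE, 11-point) or 0.59 nM-46 µM (NPC, 8-point) in primary screens, 11-point in follow-ups.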
Potency is the fitted concentration of half-maximal effect.

Row | SMILES | activity change, negative = cytotoxic | Potency
1 | CC(C)(C)[C@]1(O)C[C@@H]2OC(=O)C[C@@]23C(=O)O[C@@H]2OC(=O)[C@H](O)C213 (stereo not given in full) | 12.1% | –
2 | CC(=O)Nc1ccc(OC[C@](C)(O)C(=O)Nc2ccc([N+](=O)[O-])c(C(F)(F)F)c2)cc1 | -21.4% | –
3 | Cc1cc(O)ccc1Cl | 1.61% | –
4 | OCCCBr | 16.2% [at 116 µM] | –
5 | CCCCCCCCCCCCCCCC[N+](C)(C)C | – | 3.89 µM (active)
6 | C=CC(=O)NCNC(=O)C=C | 22.1% [at 116 µM] | –
7 | CN[C@@H](C)[C@H](O)c1ccccc1 | -6.95% | –
8 | CSCC[C@@H](NC(=O)[C@@H](Cc1ccccc1)NC(=O)CNC(=O)CNC(=O)[C@@H](N)Cc1ccc(O)cc1)C(=O)O | 20.4% | –
9 | O=C1CCC[C@@H]2[C@H]3CCCN4CCC[C@@H](CN12)[C@@H]34 | -8.3% | –
10 | CN(C)[C@@H]1C(=O)C(C(N)=O)=C(O)[C@@]2(O)C(=O)C3=C(O)c4c(O)cccc4[C@@](C)(O)[C@H]3[C@H](O)[C@@H]12 | 84.3% | –
11 | O=C(O)C(Cl)Cl | 4.76% | –
12 | Oc1ccc2c3c1O[C@H]1[C@@H](O)C=C[C@H]4[C@@H](C2)NCC[C@@]341 | -7.57% [at 116 µM] | –
13 | CCN1C[C@]2(OC(=O)c3ccccc3NC(C)=O)CC[C@H](OC)[C@@]34[C@H]5CC6[C@@H](OC)C[C@](O)(C(C[C@@H]23)[C@@H]14)[C@@]5(O)[C@@H]6OC | -4.7% | –
14 | C#CC1(O)CCC2C3CCC4=CC(=O)CCC4(C)C3CCC21C (stereo not given) | -12.1% | –
15 | CC[N+]1(CCOC(=O)C(O)(c2ccccc2)c2ccccc2)CCCCC1 | -9.32% | –
16 | C[C@@H]1[C@H](O)[C@@H](C)C=CC=CCCC=CC=CC=CC=C[C@H](O[C@H]2O[C@@H](C)[C@H](O)[C@@H](N)[C@@H]2O)CC2O[C@](O)(C[C@@H](O)[C@H](O)CC[C@@H](O)C[C@@H](O)C[C@@H](O)CC(=O)O[C@H]1C)C[C@H](O)[C@H]2C(=O)O | 5.48% | –
17 | O=S(=O)(O)C(F)(F)C(F)(F)C(F)(F)C(F)(F)F | 14.8% [at 116 µM] | –
18 | CC1=C(C(=O)O)N2C(=O)[C@@H](N)[C@H]2SC1 | 12.1% [at 19.7 µM] | –

Row | SMILES | activity change, negative = cytotoxic | Potency
19 | CCOC(=O)Nc1ccc(NCc2ccc(F)cc2)cc1N | 11.8% | –
20 | CC(C)N(CCNC(=O)CN1CCCC1=O)C(C)C | -4.39% | –
21 | Nc1ccc(Cl)cc1N | -8.99% [at 116 µM] | –
22 | CCC1(CCC(C)C)C(=O)NC(=O)NC1=O | -12.4% [at 116 µM] | –
23 | Cc1nc(-c2ccc(-c3ccc(C(=O)N4CCc5cc6c(cc54)C4(CCN(C)CC4)CO6)cc3)c(C)c2)no1 | 12.7% | –
24 | CC(O)=C(C#N)C(=O)Nc1cc(Br)ccc1Br | 0.938% | –
25 | O=C(O)c1cc(Oc2ccc(C(F)(F)F)cc2Cl)ccc1[N+](=O)[O-] | -7.95% | –
26 | CCOCCOC(C)=O | 16.4% [at 116 µM] | –
27 | C[C@]12CC[C@@H]3[C@@H](CCC4=CC(=O)CC[C@@H]43)[C@@H]1CC[C@@H]2OC(=O)CCc1ccccc1 | 12.2% | –
28 | C#C[C@]1(O)C=C[C@@H]2[C@@H]3CCC4=CC(=O)CC[C@@H]4[C@H]3CC[C@@]21CC | -18% | –
29 | O=[N+]([O-])/N=C1\NCCN1Cc1ccc(Cl)nc1 | -6% | –
30 | CCCCC(CC)COC(=O)c1ccccc1C(=O)OCC(CC)CCCC (stereo not given) | -17% [at 116 µM] | –
31 | C=C[C@@H]1CN2CCC1C[C@@H]2[C@@H](O)c1ccnc2ccccc12 (stereo not given in full) | – | 30.6 µM (active)
32 | C[C@H]([C@H](O)CCC(C)(C)O)[C@H]1CC[C@@]2(O)C3=CC(=O)[C@@H]4C[C@@H](O)[C@@H](O)C[C@]4(C)[C@@H]3CC[C@]12C | 7.44% | –
33 | CCC(=O)O[C@@H]1C=C2CCC3C(CCC4(C)C3CC[C@@H]4OC(=O)CC)C2CC1 (stereo not given in full) | -14.5% | –
34 | Cc1ccc(Cl)c(O)c1 | 9.78% | –
35 | O=[N+]([O-])c1ccc([As](=O)(O)O)cc1 | 13.9% | –

experiment: qHTS of pediatric cancer cell lines to identify multiple opportunities for drug repurposing: Primary screen for RD cells (AID 1347104); details: RD rhabdomyosarcoma viability, CellTiter-Glo luminescence, 48 h; series mostly up to 46 µM; activity change, negative = cytotoxic: at the top concentration; note: nearly all actives have a fitted effect of over 55% in size;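 for activity change, negative = cytotoxic: plate controls were DMSO for no effect and bortezomib for full effect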
How it was run: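 Following a 5-hour attachment period, cells at 500-1,000/well received compounds and were cultured for 48 hours. CellTiter-Glo was added and luminescence read to estimate viable, metabolically active cells.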

Row | SMILES | activity change, negative = cytotoxic | Potency
36 | CC(C)(C)[C@]1(O)C[C@@H]2OC(=O)C[C@@]23C(=O)O[C@@H]2OC(=O)[C@H](O)C213 (stereo not given in full) | -4.23% | –
37 | CC(=O)Nc1ccc(OC[C@](C)(O)C(=O)Nc2ccc([N+](=O)[O-])c(C(F)(F)F)c2)cc1 | -14.7% | –
38 | Cc1cc(O)ccc1Cl | 7.18% | –
39 | OCCCBr | 15.7% [at 92.7 µM] | –
40 | CCCCCCCCCCCCCCCC[N+](C)(C)C | – | 13.3 µM (active)
41 | C=CC(=O)NCNC(=O)C=C | -12.1% [at 92.7 µM] | –
42 | CN[C@@H](C)[C@H](O)c1ccccc1 | 0.599% | –
43 | CSCC[C@@H](NC(=O)[C@@H](Cc1ccccc1)NC(=O)CNC(=O)CNC(=O)[C@@H](N)Cc1ccc(O)cc1)C(=O)O | 12.4% | –
44 | O=C1CCC[C@@H]2[C@H]3CCCN4CCC[C@@H](CN12)[C@@H]34 | -2.82% | –
45 | CN(C)[C@@H]1C(=O)C(C(N)=O)=C(O)[C@@]2(O)C(=O)C3=C(O)c4c(O)cccc4[C@@](C)(O)[C@H]3[C@H](O)[C@@H]12 | 4.9% | –
46 | O=C(O)C(Cl)Cl | 9.45% | –
47 | Oc1ccc2c3c1O[C@H]1[C@@H](O)C=C[C@H]4[C@@H](C2)NCC[C@@]341 | -5.72% [at 92.7 µM] | –
48 | CCN1C[C@]2(OC(=O)c3ccccc3NC(C)=O)CC[C@H](OC)[C@@]34[C@H]5CC6[C@@H](OC)C[C@](O)(C(C[C@@H]23)[C@@H]14)[C@@]5(O)[C@@H]6OC | 11% | –
49 | C#CC1(O)CCC2C3CCC4=CC(=O)CCC4(C)C3CCC21C (stereo not given) | -14.5% | –
50 | CC[N+]1(CCOC(=O)C(O)(c2ccccc2)c2ccccc2)CCCCC1 | 5.82% | –
51 | C[C@@H]1[C@H](O)[C@@H](C)C=CC=CCCC=CC=CC=CC=C[C@H](O[C@H]2O[C@@H](C)[C@H](O)[C@@H](N)[C@@H]2O)CC2O[C@](O)(C[C@@H](O)[C@H](O)CC[C@@H](O)C[C@@H](O)C[C@@H](O)CC(=O)O[C@H]1C)C[C@H](O)[C@H]2C(=O)O | -2.3% | –
52 | O=S(=O)(O)C(F)(F)C(F)(F)C(F)(F)C(F)(F)F | 17.8% [at 92.7 µM] | –
53 | CC1=C(C(=O)O)N2C(=O)[C@@H](N)[C@H]2SC1 | 10.4% [at 16.1 µM] | –

Row | SMILES | activity change, negative = cytotoxic | Potency
54 | CCOC(=O)Nc1ccc(NCc2ccc(F)cc2)cc1N | – | 26.4 µM (active)
55 | CC(C)N(CCNC(=O)CN1CCCC1=O)C(C)C | 3.32% | –
56 | Nc1ccc(Cl)cc1N | -13.1% [at 92.7 µM] | –
57 | CCC1(CCC(C)C)C(=O)NC(=O)NC1=O | 1.97% [at 92.7 µM] | –
58 | Cc1nc(-c2ccc(-c3ccc(C(=O)N4CCc5cc6c(cc54)C4(CCN(C)CC4)CO6)cc3)c(C)c2)no1 | 5.97% | –
59 | CC(O)=C(C#N)C(=O)Nc1cc(Br)ccc1Br | -3.96% | –
60 | O=C(O)c1cc(Oc2ccc(C(F)(F)F)cc2Cl)ccc1[N+](=O)[O-] | 14.3% | –
61 | CCOCCOC(C)=O | 16.9% [at 92.7 µM] | –
62 | C[C@]12CC[C@@H]3[C@@H](CCC4=CC(=O)CC[C@@H]43)[C@@H]1CC[C@@H]2OC(=O)CCc1ccccc1 | -8.38% | –
63 | C#C[C@]1(O)C=C[C@@H]2[C@@H]3CCC4=CC(=O)CC[C@@H]4[C@H]3CC[C@@]21CC | 5.82% | –
64 | O=[N+]([O-])/N=C1\NCCN1Cc1ccc(Cl)nc1 | 1.83% | –
65 | CCCCC(CC)COC(=O)c1ccccc1C(=O)OCC(CC)CCCC (stereo not given) | 13.5% [at 92.7 µM] | –
66 | C=C[C@@H]1CN2CCC1C[C@@H]2[C@@H](O)c1ccnc2ccccc12 (stereo not given in full) | – | 29.6 µM (active)
67 | C[C@H]([C@H](O)CCC(C)(C)O)[C@H]1CC[C@@]2(O)C3=CC(=O)[C@@H]4C[C@@H](O)[C@@H](O)C[C@]4(C)[C@@H]3CC[C@]12C | 3.56% | –
68 | CCC(=O)O[C@@H]1C=C2CCC3C(CCC4(C)C3CC[C@@H]4OC(=O)CC)C2CC1 (stereo not given in full) | 5.73% | –
69 | Cc1ccc(Cl)c(O)c1 | 15.6% | –
70 | O=[N+]([O-])c1ccc([As](=O)(O)O)cc1 | 6.25% | –
